Measured values taken from ChEMBL document CHEMBL4513146, “CO-ADD screening of Karazin Kharkiv National University (Ukraine) compounds”.
Measured potencies and affinities stand elsewhere.

Columns and labels:
Staphylococcus aureus = conditions: Concentration 32 ug.mL-1;; ASSAY_TEST Inhibition of Bacterial Growth; detection method Absorption (OD600); MEDIA CAMHB; plate type 384well; NBS; CORNING #3640; time 18 hr
Escherichia coli = conditions: Concentration 32 ug.mL-1;; ASSAY_TEST Inhibition of Bacterial Growth; detection method Absorption (OD600); MEDIA CAMHB; plate type 384well; NBS; CORNING #3640; time 18 hr

SMILES | Inhibition (Staphylococcus aureus) [%] | Inhibition (Escherichia coli) [%]
Cc1nnc2ccc(S(=O)(=O)N(Cc3ccccc3F)c3cccc(F)c3)cn12 | 9.15 | -8.44
CCCCOc1ccc(-c2cc3c4nnc(SCC(=O)N(CC)c5ccccc5)n4ccn3n2)cc1 | 7.98 | -2.57
Cc1cccc(NC(=O)CSc2nnc3c4cc(-c5ccc(F)cc5)nn4ccn23)c1C | -11.28 | -13.99
CCc1cccc(NC(=O)CSc2nnc3c(=O)n(-c4ccccc4)ccn23)c1 | 0.07 | -11.7
Cc1ccc(Oc2nccn3c(=O)n(CC(=O)Nc4ccc(C)cc4Br)nc23)cc1 | 4.05 | -2.42
COc1cccc(Oc2nccn3c(=O)n(CC(=O)Nc4ccc(Br)cc4F)nc23)c1 | 14.87 | -0.07
CCC(Sc1nnc2c(=O)n(-c3cccc(OC)c3)ccn12)C(=O)Nc1cc(F)ccc1F (stereo not given) | 3.22 | -7.17
O=C(Cn1nc2c(Sc3cccc(F)c3)nccn2c1=O)Nc1cccc(Br)c1 | 3.89 | 0.56
O=S(=O)(c1cccn2c(SCc3c(F)cccc3Cl)nnc12)N1CCCC1 | 5.67 | 0.4
CCOC(=O)c1ccc(NC(=O)Cn2nc3ccc(C(=O)Nc4cccc(C)c4)cn3c2=O)cc1 | 1.34 | -4.77
